Drawing on PubChem BioAssay (NCATS), this text covers Potency, outcome and max response for one molecule.

Assay [1] can be described thus: Cell Viability - Jurkat (AID 426;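 active = dose-dependent loss of cell ATP signal giving a full or clear fitted curve, ranked by lower potency value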; also: potency is read from the fitted curve at half-maximal effect). The settings on record: qHTS. The method in brief:
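Jurkat (clone E6-1, human T-cell leukemia) cells, 5000/well in complete medium, were exposed to compound for 40 hr at 37 °C. Viability was read as intracellular ATP by CellTiter-Glo luminescence; AC50 came from Hill fits of concentration-response data.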
(In general: In qHTS, concentration-response curves come from the screen itself.)

Assay [2] in a line: Cell Viability - SK-N-SH (AID 435; calls by dose curve;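 also: potency is read from the fitted curve at half-maximal effect; compound exposure lasted 40 h at 37 °C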). The conditions noted are these: SK-N-SH neuroblastoma cell viability qHTS. The essentials:
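Cells seeded at 1500 per well and incubated 5 hr at 37 °C. Compound added, then 40 hr at 37 °C. CellTiter-Glo added, 20 min at room temperature, luminescence read.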

Assay [3] concerns the target Glucocorticoid receptor (Homo sapiens) (UniProt P04150). Kind of assay: qHTS assay for small molecule antagonists of glucocorticoid receptor signaling (AID 588533; active = well fitted inhibition curve with a large enough effect in the signal ratio, with a control signal flat, not every such curve was filed as active; the % refers to the signal ratio;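 also: cells stimulated with 2 nM dexamethasone as agonist; % is scaled to controls: 0 for no effect and ±100 for the full control effect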). The conditions noted are these: HeLa MMTV-bla, GRE beta-lactamase ratio, antagonist mode, 18 h; series mostly up to 76.8 µM. The essentials: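 Antagonist-mode qHTS: compound titrations added to GRE-bla HeLa cells, then dexamethasone 2 nM final; 18 h, 37 C. CCF4 FRET fluorescence normalized to dexamethasone and DMSO; IC50 from Hill fit.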

Assay [4] in a line: Viability counterscreen for antagonist of constitutive androstane receptor (CAR) against the NCATS DSHEA and TCM libraries (AID 1794837).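 Also: compound exposure lasted 24 h before viability reading; 0% is about no effect.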 The conditions noted are these: CAR reporter cell line viability counterscreen, qHTS; series mostly up to 40 µM. The method in brief: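 Fluorescence from CellTiter-Fluor reports live-cell protease activity in HepG2-CYP2B6-hCAR cells treated for 24 h with substances alongside 48 uM CITCO.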
On the technique in general: Counterscreens check selectivity or assay interference.

Assay [5] is described as follows: Viability counterscreen for agonist of constitutive androstane receptor (CAR) against the NCATS DSHEA and TCM libraries (AID 1794838). Also: 0% is about no effect. The settings on record: HepG2 cell viability counterscreen, CAR agonist assay; series mostly up to 40 µM. The essentials:
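In agonist mode, PK11195 is added at 0.75 uM final to HepG2-CYP2B6-hCAR cells dosed with test substances. Cultures incubate 24 h at 37C before a protease-based fluorogenic viability readout.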

For assay [6], the target named is Nuclear receptor subfamily 1 group I member 3 (Homo sapiens) (UniProt Q14994). In words: Primary qHTS for agonist of constitutive androstane receptor (CAR) against the NCATS DSHEA and TCM libraries (AID 1794839).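 Also: HepG2 cells expressing human CAR with a CYP2B6 reporter plus PK11195 antagonist; luciferase reporter luminescence read with ONE-Glo; 0% is about no effect.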 The conditions noted are these: CAR agonist reporter cells, qHTS luminescence; Potency: CAR antagonist co-added at 0.75 µM unless noted; series mostly up to 40 µM. The method in brief: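 Cells stably carrying hCAR and a CYP2B6 reporter (HepG2 background) are seeded and allowed 5 h to adhere. Substances at multiple concentrations are added alongside 0.75 µM PK11195, and luciferase signal is measured after 24 h.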
Sequence of Nuclear receptor subfamily 1 group I member 3 (Homo sapiens) (Q14994 whole entry, looked up): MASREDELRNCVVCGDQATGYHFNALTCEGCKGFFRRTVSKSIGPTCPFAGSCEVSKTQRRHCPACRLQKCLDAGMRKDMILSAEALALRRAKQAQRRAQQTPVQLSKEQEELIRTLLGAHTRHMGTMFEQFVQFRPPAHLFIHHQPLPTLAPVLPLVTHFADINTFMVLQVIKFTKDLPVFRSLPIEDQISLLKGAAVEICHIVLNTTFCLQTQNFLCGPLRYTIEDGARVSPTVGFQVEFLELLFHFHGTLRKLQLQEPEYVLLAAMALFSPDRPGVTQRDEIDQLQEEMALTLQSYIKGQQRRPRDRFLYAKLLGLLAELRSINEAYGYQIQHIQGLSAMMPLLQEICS

A short description of assay [7]: HepG2 viability counterscreen (readout 2: ATP content) against the NCATS DSHEA and TCM libraries (AID 1794840). Also: 0% is about no effect. The conditions noted are these: ATP content luminescence; series mostly up to 27.3 µM. The method in brief: (§1)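 Cytotoxicity was assessed in HepG2 cells plated at 1,000 cells/well and exposed for about 24 hours to a concentration series. Protease activity and ATP content were measured sequentially in each well.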

The nature of assay [8]: HepG2 viability counterscreen (readout 1: protease activity) against the NCATS DSHEA and TCM libraries (AID 1794841).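 Also: cells exposed to compounds for about 24 h before the protease read; 0% is about no effect.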 The settings on record: qHTS concentration series; series mostly up to 27.3 µM. The essentials: as §1
In assay [9] the target is Cytochrome P450 3A4 (Homo sapiens) (UniProt P08684). Kind of assay: qHTS for inhibitors of CYP3A4 against the NCATS DSHEA and TCM libraries (AID 1919971).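 Also: % is scaled to controls: 0 for no effect and ±100 for the full control effect; inhibition lowers luminescence from luciferin made by CYP3A4.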 The conditions noted are these: recombinant CYP3A4 enzyme activity, luminescence qHTS; series mostly up to 34.1 µM. The method in brief: (§2)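 Luminescent P450-Glo readout. Enzyme plus pro-luciferin substrate in manufacturer buffer (typically 100 mM KPO4); 15 min RT preincubation; 1x NADPH regenerating system, 30-45 min RT in the dark; detection reagent 30 min.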
Sequence of Cytochrome P450 3A4 (Homo sapiens) (P08684 whole entry, looked up): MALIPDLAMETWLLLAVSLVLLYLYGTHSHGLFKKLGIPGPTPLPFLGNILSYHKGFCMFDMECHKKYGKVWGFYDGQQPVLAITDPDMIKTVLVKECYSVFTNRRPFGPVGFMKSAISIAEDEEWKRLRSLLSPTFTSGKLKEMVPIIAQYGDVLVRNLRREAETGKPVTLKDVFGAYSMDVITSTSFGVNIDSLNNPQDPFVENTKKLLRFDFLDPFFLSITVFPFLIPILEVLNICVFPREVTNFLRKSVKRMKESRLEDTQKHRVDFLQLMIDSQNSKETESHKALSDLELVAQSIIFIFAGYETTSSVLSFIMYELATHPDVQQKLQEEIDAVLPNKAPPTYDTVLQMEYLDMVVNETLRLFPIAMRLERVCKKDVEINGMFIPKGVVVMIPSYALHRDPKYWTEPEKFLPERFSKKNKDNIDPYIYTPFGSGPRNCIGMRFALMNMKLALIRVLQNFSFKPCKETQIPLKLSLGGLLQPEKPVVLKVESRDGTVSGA

Assay [10] has as its target Cytochrome P450 2D6 (Homo sapiens) (UniProt P10635). In words: qHTS for inhibitors of CYP2D6 against the NCATS DSHEA and TCM libraries (AID 1919972). Also: % is scaled to controls: 0 for no effect and ±100 for the full control effect. The settings on record: CYP2D6 enzymatic inhibition, luminescence qHTS; series mostly up to 34.1 µM. The essentials: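 Steps: enzyme plus luciferin substrate dispensed; test substances pinned; 15 min RT; 1x NADPH regenerating solution added, 30–45 min RT protected from light; detection reagent, 30 min RT; luminescence measured. Minus-enzyme wells as background.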

For assay [11], the target named is Cytochrome P450 2C9 (Homo sapiens) (UniProt P11712). Kind of assay: qHTS for inhibitors of CYP2C9 against the NCATS DSHEA and TCM libraries (AID 1919973).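 Also: luminogenic pro-luciferin CYP2C9 substrate turned into luciferin with NADPH regeneration; % is scaled to controls: 0 for no effect and ±100 for the full control effect.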 The conditions noted are these: recombinant CYP2C9 enzyme activity, luminescence; series mostly up to 34.1 µM. The method in brief: as §2
Sequence of Cytochrome P450 2C9 (Homo sapiens) (P11712 whole entry, looked up): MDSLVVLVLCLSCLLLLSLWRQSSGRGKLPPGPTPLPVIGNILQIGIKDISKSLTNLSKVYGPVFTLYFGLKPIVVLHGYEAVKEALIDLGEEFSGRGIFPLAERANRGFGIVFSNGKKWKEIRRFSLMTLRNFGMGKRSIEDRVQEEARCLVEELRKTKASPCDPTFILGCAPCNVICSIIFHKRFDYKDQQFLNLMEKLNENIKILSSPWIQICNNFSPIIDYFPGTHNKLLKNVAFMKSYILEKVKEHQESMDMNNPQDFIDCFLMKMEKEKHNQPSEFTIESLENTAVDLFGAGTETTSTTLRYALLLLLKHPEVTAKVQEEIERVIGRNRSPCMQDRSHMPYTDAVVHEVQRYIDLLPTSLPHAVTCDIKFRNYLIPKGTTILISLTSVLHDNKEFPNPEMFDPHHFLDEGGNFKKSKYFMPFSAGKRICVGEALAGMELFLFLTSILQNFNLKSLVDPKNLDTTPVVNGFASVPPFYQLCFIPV
Assay [12] has as its target Cytochrome P450 2C19 (Homo sapiens) (UniProt P33261). Kind of assay: qHTS for inhibitors of CYP2C19 against the NCATS DSHEA and TCM libraries (AID 1919974).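 Also: luminescence from luciferin released by CYP2C19 oxidation of a pro-luciferin substrate; % is scaled to controls: 0 for no effect and ±100 for the full control effect.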 The conditions noted are these: CYP2C19 enzyme inhibition, luminescence qHTS; series mostly up to 34.1 µM. The method in brief: as §2
Assay [13] is described as follows: KB-3-1 P-gp reporter qHTS against the NCATS DSHEA and TCM libraries (AID 1919975). Also: 0% is about no effect. The settings on record: KB-3-1 parental cells, CellTiter-Glo luminescence viability, 72 h; series mostly up to 26.1 µM. The essentials:
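72 h exposure of KB-3-1 cells (DMEM, 10% FBS) to DSHEA/TCM samples, concentration-response; cell viability measured as CellTiter-Glo luminescence after 30 min at room temperature.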

The target of assay [14] is Cytochrome P450 1A2 (Homo sapiens) (UniProt P05177). In words: qHTS for inhibitors of CYPIA2 against the NCATS DSHEA and TCM libraries (AID 1919976). Also: potency is read from the fitted curve at half-maximal effect. The conditions noted are these: recombinant CYP1A2 enzyme activity, luminescence; series mostly up to 37 µM. The essentials:
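Human CYP1A2 with its pro-luciferin substrate in supplier buffer (typically 100 mM KPO4) was pre-incubated with compounds 15 min at RT. Reaction was started with 1x NADPH regeneration solution and run 30-45 min at RT in the dark, then luminescence was read after P450-Glo detection reagent (30 min RT).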

Assay [15] in a line: KB-8-5-11 P-gp reporter qHTS against the NCATS DSHEA and TCM libraries (AID 1919977). Also: 0% is about no effect. The conditions noted are these: KB-8-5-11 cells; series mostly up to 26.1 µM. The method in brief: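 Cells were seeded, allowed ~4 h to attach, dosed by pin tool (substance titrations), incubated ~72 h at 37C, then lysed with CellTiter-Glo for 30 min at room temperature before luminescence reading.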

A short description of assay [16]: qHTS Counterscreen for compound interference against the NCATS DSHEA and TCM libraries (AID 1919978). Also: % of control where 0% means no effect. The settings on record: firefly luciferase detection reagent interference, luminescence. The essentials:
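Read-out is luminescence after 30 min at RT with luciferin detection reagent. Before that, compounds (19.5 nM to 39.8 uM final) sat 15 min at RT with 1 uM D-luciferin or 100 mM potassium phosphate buffer. PTC124 served as intraplate control.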

A short description of assay [17]: Dual reporter qHTS for agonist of Pregnane X Receptor (hPXR) against the NCATS DSHEA and TCM libraries: Fluorescence readout (AID 1920058). Also: 0% is about no effect. The conditions noted are these: PXR dual reporter cells; series mostly up to 40 µM. The method in brief: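 hPXR-Luc HepG2 cells (2000/well) in phenol red-free medium with charcoal-stripped FBS attached for 5 h, then were exposed to compounds for about 24 h at 37 °C. Viability was read by CellTiter-Fluor fluorescence (Ex/Em 405/540 nm) after 1 h.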

Assay [18] concerns the target Nuclear receptor subfamily 1 group I member 2 (Homo sapiens) (UniProt O75469). Kind of assay: Dual reporter qHTS for agonist of Pregnane X Receptor (hPXR) against the NCATS DSHEA and TCM libraries: Luminescence readout (AID 1920059). Also: 0% is about no effect. The conditions noted are these: hPXR dual reporter cells, luciferase luminescence agonist; series mostly up to 40 µM. The method in brief: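 hPXR-LucHepG2 cells in phenol red-free DMEM with 5% charcoal-stripped FBS, 2000 cells/well, attached 5 h, then exposed 24 h at 37C to compounds; rifampicin as positive agonist control (2.8 nM–92 uM). Luciferase luminescence read.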

Assay [19] shares this target. Kind of assay: Dual reporter qHTS for antagonist of Pregnane X Receptor (hPXR) against the NCATS DSHEA and TCM libraries: Luminescence Readout (AID 1920060).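 Also: HepG2 cells carrying hPXR luciferase reporter stimulated with rifampicin at 2 µM; 0% is about no effect.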 The settings on record: hPXR dual reporter cells, luciferase luminescence, antagonist mode; series mostly up to 40 µM. The method in brief:
(§3)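 HepG2 hPXR-Luc, 2000 cells/well, charcoal-stripped FBS medium; 5 h attach; RIF 2 uM final; 24 h 37C/5% CO2; CellTiter-Fluor 1 h, fluor 405/540; ONE-Glo 30 min RT, lum.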

Assay [20] is described as follows: Dual reporter qHTS for antagonist of Pregnane X Receptor (hPXR) against the NCATS DSHEA and TCM libraries: Fluorescence Readout (AID 1920061). Also: 0% is about no effect. The settings on record: PXR dual reporter cells, antagonist mode; series mostly up to 40 µM. The essentials:
as §3

Values without a mark were called inactive. Records with an inconclusive call do not appear. Active and inactive are the calls of the source. Unless noted, calls follow the shape of the dose curve; as a rule, active = well fitted curve in the direction sought with a large enough effect; inconclusive = small, poorly fitted or top-dose-only effect, or another doubt; inactive = no such curve, though single readings can be large; an effect the other way counts as inactive or inconclusive.

Sequence of Nuclear receptor subfamily 1 group I member 2 (Homo sapiens) (O75469 whole entry, looked up): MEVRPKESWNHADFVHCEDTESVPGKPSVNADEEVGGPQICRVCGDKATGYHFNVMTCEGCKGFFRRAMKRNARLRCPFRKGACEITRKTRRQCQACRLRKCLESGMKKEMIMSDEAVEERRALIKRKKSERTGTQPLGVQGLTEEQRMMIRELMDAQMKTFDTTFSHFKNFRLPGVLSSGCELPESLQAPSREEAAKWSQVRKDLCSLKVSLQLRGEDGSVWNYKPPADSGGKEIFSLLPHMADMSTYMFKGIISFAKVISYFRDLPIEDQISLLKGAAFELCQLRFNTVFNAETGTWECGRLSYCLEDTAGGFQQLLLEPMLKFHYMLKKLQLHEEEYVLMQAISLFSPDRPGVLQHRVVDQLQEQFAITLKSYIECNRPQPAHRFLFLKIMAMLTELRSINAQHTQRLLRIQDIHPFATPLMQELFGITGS
Sequence of Glucocorticoid receptor (Homo sapiens) (P04150 whole entry, looked up): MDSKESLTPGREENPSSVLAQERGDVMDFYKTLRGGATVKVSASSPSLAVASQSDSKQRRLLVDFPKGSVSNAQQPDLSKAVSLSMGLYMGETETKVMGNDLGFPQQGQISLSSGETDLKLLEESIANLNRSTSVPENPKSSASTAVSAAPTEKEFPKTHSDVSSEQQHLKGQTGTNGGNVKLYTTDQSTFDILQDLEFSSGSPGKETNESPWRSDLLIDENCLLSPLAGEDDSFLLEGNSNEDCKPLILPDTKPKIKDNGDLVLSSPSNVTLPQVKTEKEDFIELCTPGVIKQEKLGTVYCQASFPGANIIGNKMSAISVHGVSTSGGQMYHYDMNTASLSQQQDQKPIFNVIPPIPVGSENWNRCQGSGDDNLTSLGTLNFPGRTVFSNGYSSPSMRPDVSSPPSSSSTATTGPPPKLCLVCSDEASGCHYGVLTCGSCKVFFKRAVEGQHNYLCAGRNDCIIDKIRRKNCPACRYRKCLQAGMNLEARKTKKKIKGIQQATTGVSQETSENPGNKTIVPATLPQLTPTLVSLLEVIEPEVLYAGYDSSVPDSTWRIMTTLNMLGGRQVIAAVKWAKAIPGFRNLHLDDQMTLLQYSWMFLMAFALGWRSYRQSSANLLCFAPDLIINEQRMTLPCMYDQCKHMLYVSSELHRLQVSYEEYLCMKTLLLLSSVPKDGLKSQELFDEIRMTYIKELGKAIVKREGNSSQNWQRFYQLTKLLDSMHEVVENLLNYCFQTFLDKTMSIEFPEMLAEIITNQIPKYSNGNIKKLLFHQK
Sequence of Cytochrome P450 1A2 (Homo sapiens) (P05177 whole entry, looked up): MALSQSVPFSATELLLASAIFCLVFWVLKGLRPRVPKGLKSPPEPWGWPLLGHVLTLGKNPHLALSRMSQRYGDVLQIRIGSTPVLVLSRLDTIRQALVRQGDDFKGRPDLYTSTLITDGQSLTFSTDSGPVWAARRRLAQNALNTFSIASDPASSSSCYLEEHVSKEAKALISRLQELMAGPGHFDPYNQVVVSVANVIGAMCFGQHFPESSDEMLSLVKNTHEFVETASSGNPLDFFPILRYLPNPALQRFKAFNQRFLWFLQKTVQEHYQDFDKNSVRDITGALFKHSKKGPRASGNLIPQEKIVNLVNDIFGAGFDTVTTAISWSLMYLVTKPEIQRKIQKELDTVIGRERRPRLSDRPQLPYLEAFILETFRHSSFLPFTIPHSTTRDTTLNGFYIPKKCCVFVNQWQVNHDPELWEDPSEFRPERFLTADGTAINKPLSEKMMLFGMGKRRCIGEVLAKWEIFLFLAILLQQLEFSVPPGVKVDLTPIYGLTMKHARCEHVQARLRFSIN
Sequence of Cytochrome P450 2D6 (Homo sapiens) (P10635 whole entry, looked up): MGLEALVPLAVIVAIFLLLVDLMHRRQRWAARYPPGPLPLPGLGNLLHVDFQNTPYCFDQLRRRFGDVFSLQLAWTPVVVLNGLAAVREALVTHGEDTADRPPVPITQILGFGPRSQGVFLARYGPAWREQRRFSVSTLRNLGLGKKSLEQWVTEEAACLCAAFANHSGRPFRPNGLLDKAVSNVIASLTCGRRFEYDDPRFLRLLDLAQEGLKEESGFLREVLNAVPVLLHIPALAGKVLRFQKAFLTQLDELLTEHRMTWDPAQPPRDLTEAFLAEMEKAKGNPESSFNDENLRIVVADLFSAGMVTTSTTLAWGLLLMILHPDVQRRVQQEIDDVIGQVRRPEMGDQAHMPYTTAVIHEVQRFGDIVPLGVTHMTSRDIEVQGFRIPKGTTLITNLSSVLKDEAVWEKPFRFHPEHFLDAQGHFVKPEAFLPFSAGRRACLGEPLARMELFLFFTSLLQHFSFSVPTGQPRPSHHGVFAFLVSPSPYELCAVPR
Sequence of Cytochrome P450 2C19 (Homo sapiens) (P33261 whole entry, looked up): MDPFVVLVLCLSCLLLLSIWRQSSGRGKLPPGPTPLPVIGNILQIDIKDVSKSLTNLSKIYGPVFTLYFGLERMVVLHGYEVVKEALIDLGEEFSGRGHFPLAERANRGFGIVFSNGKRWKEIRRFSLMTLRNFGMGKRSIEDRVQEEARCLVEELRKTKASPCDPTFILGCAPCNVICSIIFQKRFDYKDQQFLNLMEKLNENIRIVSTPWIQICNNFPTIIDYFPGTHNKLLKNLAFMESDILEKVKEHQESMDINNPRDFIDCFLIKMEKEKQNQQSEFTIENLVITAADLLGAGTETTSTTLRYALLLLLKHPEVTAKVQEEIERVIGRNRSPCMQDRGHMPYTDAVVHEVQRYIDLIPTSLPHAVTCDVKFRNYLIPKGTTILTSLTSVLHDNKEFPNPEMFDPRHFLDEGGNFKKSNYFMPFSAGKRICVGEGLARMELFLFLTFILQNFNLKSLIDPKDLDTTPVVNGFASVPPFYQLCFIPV

Regarding `C=CCc1ccc2c(c1)OCO2`, the Potency was more than 92 µM in [1], more than 92 µM in assay [2] and 15.8 µM (active) in assay [14]. Also, the Potency result in [3], in [6], in [9], in assay [10], in [11] and in [12] was “inactive” in each case. Besides, the Potency result in assay [15] and in [18] was “inactive” each time. In addition, the call in assay [4], in assay [5], in [7], in [8], in [13] and in assay [17] was inactive. The molecule was classed as inactive in [19] and in assay [20]. In assay [16], the max response is 0.591%.
